# Hit rate of the full screen: of about 300,000 compounds, about 37,000 (12%) were called active. The entries come from a sample that favours actives as a whole. Values without a mark were called inactive. Rule as the data show it: active = max response mostly above about 13% (no sharp cut-off); inactive = mostly below about 14%.
# Experiment: Cycloheximide Counterscreen for Small Molecule Inhibitors of Shiga Toxin; also: read at 38.3 µM for the half of the compounds with a filed dose; 0% is about no effect
# Conditions: cell reporter, cycloheximide protein synthesis inhibition counterscreen; active compounds read high
row,Structure (SMILES),max response
1,CCc1cccc(C)c1N1C(=O)CN(Cc2ccccc2)C1=S,-2.45%
2,O=c1[nH]c(CN2CCN(S(=O)(=O)c3ccc4c(c3)OCCO4)CC2)nc2sc3c(c12)CCCC3,-1.21%
3,CCCCOC(=O)c1[nH]c(C)c(C(=O)OC)c1C,60.6% (active)
4,COc1ccccc1OCCOc1ccc(/C=N/n2cnnc2)cc1,-5.27%
5,Cc1cc(C)cc(C(=O)NC(CC(N)=O)c2ccc(N3CCC(N4CCCCC4)CC3)c([N+](=O)[O-])c2)c1 (stereo not given),-1.84%
6,COc1ccccc1OCC(=O)O/N=C(\N)c1ccccn1,46.9% (active)
7,Cc1cccc(NC(=O)COc2ccc(Br)cc2C)n1,42.7% (active)
8,O=C(CCOc1ccccc1)NCc1ccccc1,-2.09%
9,Cc1ccc(-c2nnc(-c3ccc(NC(=O)c4cccs4)cc3)o2)cc1,-3.98%
10,CC1(C(=O)N/N=C/c2cc3c(cc2Br)OCO3)CC1(Br)Br (stereo not given),4.29%
11,Cc1noc(C)c1-c1ccc2ncnc(NCc3ccc(F)c(F)c3)c2c1,-5.05%
12,NC(=S)Nc1c(Cl)cccc1Cl,4.66%
13,CCCCN(CC)C(=O)C1CCCN(S(=O)(=O)c2cccc3nsnc23)C1 (stereo not given),-3.7%
14,O=C(NCc1ccco1)c1ccc([N+](=O)[O-])cc1Cl,-2.66%
15,Oc1ccc(N=Nc2nccs2)c(O)c1,38% (active)
16,O=C(Nc1nc2cc3c(cc2s1)OCCO3)c1cccc(S(=O)(=O)N2CCOCC2)c1,-5.43%
17,Cc1cc(C)c(C#N)c(SCc2ccc3c(c2)OCO3)n1,-2.14%
18,CCCc1nn(C)c2c(=O)[nH]c(-c3cc(S(N)(=O)=O)ccc3OCC)nc12,-4.06%
19,O=C(O)c1ccccc1-c1ccccc1C(=O)NCc1cccnc1,-0.956%
20,Cc1c(CC(=O)NCCCCCC(=O)O)c(=O)oc2cc3occ(-c4ccccc4)c3cc12,-1.63%
21,CCOC(=O)c1cn[nH]c1NC(=S)Nc1ccccc1,67.1% (active)
22,COc1ccc(CN2CCN(Cc3cn(C)nc3-c3ccccc3)CC2CCO)c(C)c1C (stereo not given),7.91%
23,CC1CN(c2nc(-c3ccccc3)nnc2-c2ccccc2)CC(C)O1 (stereo not given),-4.84%
24,Cc1cccc(CCNC(=O)Cn2ncc3c([nH]c4ccc(C)cc43)c2=O)c1,-2.84%

row,Structure (SMILES),max response
1,COC(=O)CSc1ncnc2c1cnn2-c1ccc(C)cc1C,-8.2%
2,Cc1nnc(NCCO)c2ccccc12,4.14%
3,CCOCCOC(=O)C1=C(C)NC(=O)NC1c1ccc2c(c1)OCO2 (stereo not given),-1.93%
4,CSc1nnc(-c2ccc(C(F)(F)F)cn2)o1,15.3% (active)
5,COc1ccc(NC(=O)C/C(C)=N/NC(=O)c2cnccn2)cc1Cl,53.7% (active)
6,Cc1ccc(S(=O)(=O)/N=C(/Nc2ccc3[nH]c(=O)[nH]c3c2)c2ccccc2)cc1,-2.26%
7,COC(=O)c1ccc(NC(=O)CSc2nc(N)c(NC(=O)c3ccc(Br)o3)c(=O)[nH]2)cc1,9.86%
8,CN(Cc1ccccc1)C(=O)COC(=O)c1ccccc1Nc1ccccc1,-1.45%
9,O=C(COc1cc(Cl)c(Cl)cc1Cl)NC(=O)NC1CCCC1,-3.88%
10,Cc1ccccc1NC(=S)NC(=O)Cc1ccc(Cl)cc1,-2.71%
11,CCc1ccc(S(=O)(=O)N/N=C\c2ccc([N+](=O)[O-])o2)cc1,5.73%
12,O=C(Nc1cccc(F)c1)c1ccc(S(=O)(=O)N2CCCC2)cc1,-1.88%
13,CS(=O)(=O)N(CC(=O)N1CCN(c2cccc(Cl)c2)CC1)c1ccccc1,-1.4%
14,CC(=O)c1cc(C#N)c(SCC(=O)Nc2nccs2)nc1C,24.6% (active)
15,CCc1ccc(CN(C)Cc2nc(Cc3ccccc3)no2)nc1,0.562%
16,CCOC(=O)C1(CCc2ccccc2)CCN(Cc2ccco2)CC1,8.52%
17,O=C(Nc1ccc(C(=O)O)cc1)/C(=C\c1ccccc1)NC(=O)c1ccc(Br)cc1,-2.74%
18,COc1ccc(-c2oc3ncn(Cc4ccco4)c(=N)c3c2-c2ccc(OC)cc2)cc1,-1.11%
19,COc1ccc(NC(=O)CCn2ccnc2)c(OC)c1,-2.17%
20,O=S(=O)(Nc1ccccc1)c1ccc(NS(=O)(=O)c2cccs2)cc1,-2.66%
21,N#C/C(=C\c1cccnc1)C(=O)Nc1ccc(SC(F)F)cc1,-2.71%
22,CCn1c2ccccc2c2cc(NC(=O)COC(=O)c3ccccc3Br)ccc21,1.49%
23,Cn1cncc1COC(=O)c1ccc(Cl)cc1,5.18%
24,Cc1cccc(C)c1NC(=O)C1(C)c2cccc[n+]2CC(=O)N1Cc1cccs1 (stereo not given),-1.89%

row,Structure (SMILES),max response
1,CCOC(=O)N1CCN(C(=O)C(C)NC(=O)c2ccco2)CC1 (stereo not given),1.53%
2,COc1ccc(C(=O)Nc2cc(C)c(NC(=O)c3ccccc3OC)cn2)cc1,9.29%
3,O=C(NC(=S)Nc1ccc(Cl)c(C(=O)O)c1)c1cncc(Br)c1,1.31%
4,COc1ccc(-c2c3c(=O)n(C)c(=O)n(C)c3cn2-c2cccc(OC)c2)cc1,0.846%
5,CSc1c(SCc2ccccc2)cnn(Cc2ccccc2)c1=O,5.89%
6,NS(=O)(=O)c1ccc(N=Nc2c(O)[nH]c3ccc(Br)cc23)cc1,-3.08%
7,Cc1ccc(NC(=O)COc2ccc(/C=C3/NC(=O)NC3=O)cc2)cc1,-1.82%
8,Cc1ccccc1CC1(CO)CCCN(C(=O)c2cc(-c3ccccc3)no2)C1 (stereo not given),13.4%
9,Clc1ccc(N/N=C/c2cccs2)nn1,22.2% (active)
10,Cc1cc(C)c2nc3nc(C)cc(C)c3c(N)c2c1,15.1% (active)
11,CC(=O)c1nn(-c2cccc(Br)c2)cc1C(=O)c1cccc2ccccc12,4.07%
12,Cc1ccc(Cl)c(NC(=O)CN2CCN(C=O)CC2)c1,5.32%
13,CC(C)CNS(=O)(=O)c1ccc(OCC(=O)Nc2ccc3c(c2)OCO3)c(Cl)c1,5.31%
14,COc1ccccc1OC(C)C(=O)Nc1ccc(S(=O)(=O)Nc2nccs2)cc1 (stereo not given),-6.41%
15,N#Cc1cc([N+](=O)[O-])ccc1Oc1cccc(/C=N/NC(=O)c2ccc(Cl)cc2)c1,-2.97%
16,Cc1oc2cc(Br)c(O)c(Br)c2c1C(=O)c1ccccc1,13.7%
17,Cc1cccc(NC(=O)CN2CCCN(S(=O)(=O)c3ccc(Br)s3)CC2)c1,19.9%
18,CCOC(=O)c1cn(CC(=O)Nc2ccc(C(C)C)cc2)nn1,-2.13%
19,CCOc1cc(CN2CCN(C(=O)CC(C)C)CC2)ccc1OC,-2.09%
20,Cc1ccccc1-n1cc(CNC(=O)C2CCC(=O)N(C3CC3)C2)cn1 (stereo not given),-1.75%
21,COC(=O)[C@@H](NC(=O)Nc1cc(Cl)ccc1C)C(C)C,-5.71%
22,CN(C)CCOCCOc1ccc(Cl)c2ccccc12,-1.16%
23,COc1ccc(/C=N/Nc2nc3ccccc3c(=O)[nH]2)cc1,43.2% (active)
24,Cc1ccc(N2C(=O)CC(NCc3ccc4c(c3)OCO4)C2=O)cc1Cl (stereo not given),24% (active)

row,Structure (SMILES),max response
1,Cc1ccc(C2SCC(=O)N2c2ccccc2)cc1 (stereo not given),16.9% (active)
2,Cc1ccc(NC(=O)Cn2nc(C)c3ccccc3c2=O)c(C)c1,-1.38%
3,O=C(N/C(=C/c1ccc(Cl)cc1)C(=O)N1CCCCC1)c1ccco1,-0.943%
4,Cc1ccc(F)c(NC(=O)CCc2ccccc2)c1,33% (active)
5,COC(=O)c1c(NC(=O)c2ccccc2F)sc2c1C(C(=O)OC)CC2 (stereo not given),7.34%
6,CCOC(=O)Cn1c(=O)n(Cc2ccc(OC)cc2)c(=O)c2cccnc21,-5.57%
7,CCCn1c(SCC(=O)c2ccc3c(c2)OCCO3)nnc1C(C)C,15.2% (active)
8,CC(C)/C=N/NC(=O)c1cc(Br)ccc1O,9.21%
9,COc1ccc(C(=O)CN(C(=O)c2ccc(Cl)cc2)N2C(=O)c3ccccc3C2=O)cc1,-2.08%
10,CCc1ccc(S(=O)(=O)Nc2cc3c(cc2N2CCCCC2)n(C)c(=O)c(=O)n3C)cc1,3.05%
11,CCN1C(=O)C(C(=O)NC(C)c2ccccc2)C2CC1(C)Oc1ccccc12 (stereo not given),-6.07%
12,COc1ccc(CCc2nc(-c3cccs3)no2)cc1,67.2% (active)
13,Clc1cccc(-c2nc3nc4ccccc4nc3n2Cc2ccco2)c1,31.5% (active)
14,COc1ccc(OC)c(NC(=O)c2ccc3c(c2)C(=O)N(c2ccc(OC(C)=O)cc2)C3=O)c1,2.74%
15,CCC/C(=N\O)c1c[nH]c2ccccc12,13.5%
16,Cc1cccc(N2CCN(C(=O)c3cnn4c(C(F)F)cc(-c5ccccc5)nc34)CC2)c1C,-1.97%
17,COC(=O)c1ccc(NC(=O)c2ccco2)cc1,25.4% (active)
18,CN1CCN(C(=O)/C(=C\c2ccc3c(c2)OCO3)NC(=O)c2cccs2)CC1,-1.19%
19,O=C(NCCCn1ccnc1)c1cc2c(s1)CCCC2,-2.62%
20,Cc1ccc(NC(=O)c2ccccn2)cc1S(=O)(=O)N1CCOCC1,2.74%
21,CC(C)[C@@H](NC(=O)OC(C)(C)C)C(=O)NCC1CCC(C(=O)N[C@@H](Cc2ccccc2)C(=O)O)CC1 (stereo not given in full),-1.77%
22,CCOc1ccccc1/C=N/Nc1nc2ccccc2o1,11.2% (active)
23,CCN(CC)c1ccc([N+](=O)[O-])c2cccnc12,0.792%

# From PubChem BioAssay AID2314 (National Center for Advancing Translational Sciences (NCATS), 2010)
